Active and inactive are the calls of the source. Unless noted, no rule for the calls is given here.
Experiments:
[1] = compound effects on lung adenocarcinoma cell viability – A549, calcein-AM fluorescence, 48 h, basal, profiling panel (AID 1162); details: higher = more signal; also: test concentration not given here
[2] = compound effects on differentiated 3T3-L1 adipocyte viability – cell-based, 3T3-L1 adipocytes, calcein-AM fluorescence, 48 h, basal, profiling panel (AID 1163); details: 3T3-L1 adipocytes viability, higher = more signal; also: test concentration not given here
[3] = compound effects on hepatocellular carcinoma cell viability – HepG2, calcein-AM fluorescence, 48 h, basal, profiling panel (AID 1164); details: higher = more signal; also: test concentration not given here
[4] = compound effects on multiple myeloma cell viability – MM1S, calcein-AM fluorescence, 48 h, basal, profiling panel (AID 1165); details: higher = more signal;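 also: viability of MM1S multiple myeloma cells under basal unstimulated conditions; test concentration not given here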
[5] = calcein-AM signal in unstimulated myeloma cells – cell-based, calcein-AM fluorescence, 48 h, PK04 Diversity Set, profiling panel (AID 1166); details: RPMI8226 myeloma viability, higher = more signal;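 also: cells grown under basal conditions without added stimulus; test concentration not given here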
[6] = JC-1 mitochondrial signal, unstimulated HepG2 cells – cell-based, JC-1 fluorescence, 24 h, 100 nL compound, profiling panel (AID 1167); details: HepG2 mitochondrial potential, higher = more signal; also: test concentration not given here
[7] = JC-1 mitochondrial signal, unstimulated adipocytes – cell-based, JC-1 fluorescence, 3T3-L1 adipocytes, 24 h, 100 nL compound, profiling panel (AID 1168); details: JC-1 mitochondrial fluorescence, higher = more signal, called active from +8 up or from −8 down; also: test concentration not given here
[8] = JC-1 mitochondrial signal, unstimulated myeloma cells – cell-based, JC-1 fluorescence, RPMI8226, 24 h, 100 nL compound, profiling panel (AID 1169); details: JC-1 mitochondrial potential fluorescence, higher = more signal; also: test concentration not given here
[9] = JC-1 mitochondrial signal, unstimulated MM1S myeloma – cell-based, JC-1 fluorescence, 24 h, 100 nL compound, profiling panel (AID 1170); details: MM1S mitochondrial potential, higher = more signal; also: test concentration not given here
[10] = resazurin metabolic signal in A549 cells – cell-based, resazurin fluorescence, 24 h, PK04 Diversity Set, profiling panel (AID 1171); details: A549 viability, higher = more signal, called active from +8 up or from −8 down; also: test concentration not given here
[11] = resazurin metabolic signal in HepG2 cells – cell-based, resazurin fluorescence, 24 h, PK04 Diversity Set, profiling panel (AID 1172); details: HepG2 viability, higher = more signal; also: test concentration not given here
[12] = budding yeast growth changes without added modifier – OD600, strain BY4716, 24 h, basal condition, primary screen (AID 1173); details: S. cerevisiae BY4716 growth, OD600, 24 h; higher = more signal, called active from +8 up or from −8 down
[13] = viability profiling in MM1S myeloma cells – cell-based, resazurin fluorescence, basal, 24 h, PK04 Diversity Set, profiling panel (AID 1174); details: higher = more signal, called active from +8 up or from −8 down; also: test concentration not given here
[14] = target: Dihydroorotate dehydrogenase (quinone), mitochondrial (Plasmodium falciparum (isolate 3D7)) (UniProt Q08210); assay: inhibition of P. falciparum DHODH – biochemical, C-terminal His tag, absorbance 600 nm, primary screen (AID 1175); details: PfDHODH enzyme, DCIP absorbance 600 nm; higher = more signal, called active from +8 up or from −8 down;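 also: recombinant parasite enzyme with a five histidine tag at its C terminus; test concentration not given here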
[15] = inhibition of PAO1 biofilm formation – strain PAO1, LB-PBS medium, absorbance 600 nm, primary screen (AID 1176); also: test concentration not given here; details: P. aeruginosa PAO1 growth/biofilm, A600, 12 h; higher = more signal
[16] = growth modulation of vineyard yeast isolate – strain RM11-1a, OD600, basal, 24 h, primary screen (AID 1177);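 also: cultures grown under basal conditions with no added stressor; test concentration not given here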; details: S. cerevisiae RM11-1a growth, OD600, 24 h; higher = more signal, called active from +8 up or from −8 down
[17] = growth of efflux-deficient E. coli DRC39 – strain DRC39, OD650, 24 h, E. coli filamentation inducers, primary screen (AID 1178);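 also: growth measured as culture turbidity by optical density at 650 nm; test concentration not given here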; details: E. coli DRC39 acrAB, higher = more signal, called active from +8 up or from −8 down
[18] = growth of efflux-deficient E. coli DRC39 – strain DRC39, OD650, 48 h, E. coli filamentation inducers, primary screen (AID 1179);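 also: screen aims at cell division blockers that make cells filament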; details: E. coli DRC39 delta-acrAB growth, higher = more signal, called active from +8 up or from −8 down
[19] = viability profiling in RPMI8226 myeloma cells – cell-based, resazurin fluorescence, basal, 24 h, PK04 Diversity Set, profiling panel (AID 1180); details: higher = more signal;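 also: RPMI8826 multiple myeloma cell line at 5000 cells per well; test concentration not given here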
[20] = target: E3 ubiquitin-protein ligase XIAP (Homo sapiens) (UniProt P98170); assay: small molecules binding XIAP protein – biophysical, small-molecule microarray, fluorescence 635 nm, primary screen (AID 1181); details: higher = more signal;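 also: score merges 667 nm emission and signal to noise over triplicate slides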
Chain of E3 ubiquitin-protein ligase XIAP (Homo sapiens) (P98170 whole entry, looked up): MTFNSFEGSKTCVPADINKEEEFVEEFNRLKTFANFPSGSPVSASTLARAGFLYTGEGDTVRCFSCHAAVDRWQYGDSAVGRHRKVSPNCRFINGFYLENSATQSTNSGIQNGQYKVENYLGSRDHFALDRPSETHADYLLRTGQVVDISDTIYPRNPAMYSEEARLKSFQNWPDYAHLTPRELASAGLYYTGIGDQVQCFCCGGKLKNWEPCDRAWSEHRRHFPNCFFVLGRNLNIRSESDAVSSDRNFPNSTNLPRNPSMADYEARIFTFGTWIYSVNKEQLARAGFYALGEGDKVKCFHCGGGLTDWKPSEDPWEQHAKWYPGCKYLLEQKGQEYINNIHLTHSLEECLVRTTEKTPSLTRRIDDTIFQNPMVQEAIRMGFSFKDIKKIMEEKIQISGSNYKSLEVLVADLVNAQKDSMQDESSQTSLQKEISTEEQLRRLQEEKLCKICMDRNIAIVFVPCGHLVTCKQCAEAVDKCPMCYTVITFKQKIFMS

Chain of Dihydroorotate dehydrogenase (quinone), mitochondrial (Plasmodium falciparum (isolate 3D7)) (Q08210 whole entry, looked up): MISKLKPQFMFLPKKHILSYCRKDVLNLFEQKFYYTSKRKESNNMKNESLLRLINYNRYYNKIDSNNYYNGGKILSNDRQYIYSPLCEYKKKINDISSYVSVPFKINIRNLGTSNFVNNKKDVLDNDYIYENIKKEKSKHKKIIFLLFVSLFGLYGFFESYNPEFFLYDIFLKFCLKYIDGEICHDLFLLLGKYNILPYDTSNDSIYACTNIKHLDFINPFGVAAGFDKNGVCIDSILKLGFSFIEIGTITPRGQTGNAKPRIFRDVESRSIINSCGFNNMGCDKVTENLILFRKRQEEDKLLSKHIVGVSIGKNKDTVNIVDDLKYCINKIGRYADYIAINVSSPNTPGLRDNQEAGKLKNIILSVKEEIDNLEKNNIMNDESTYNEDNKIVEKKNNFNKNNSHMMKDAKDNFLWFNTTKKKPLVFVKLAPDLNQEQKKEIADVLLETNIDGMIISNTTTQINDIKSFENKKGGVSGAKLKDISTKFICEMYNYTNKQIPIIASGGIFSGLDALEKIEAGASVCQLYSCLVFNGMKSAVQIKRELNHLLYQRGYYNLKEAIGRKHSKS

Row | SMILES | z-score [1] | z-score [2] | z-score [3] | z-score [4] | z-score [5] | z-score [6] | z-score [7] | z-score [8] | z-score [9] | z-score [10] | z-score [11] | z-score [12] | z-score [13] | composite z-score [14] | z-score [15] | z-score [16] | z-score [17] | z-score [18] | z-score [19] | composite z-score [20]
1 | CCOC(=O)C1=C[C@@H](c2ccccc2)N(S(=O)(=O)c2ccc(C)cc2)[C@H]1c1ccccc1 | -0.834 | -0.926 | -0.813 | -1.14 | -1.16 | 1.62 | -2.52 (inactive) | -0.368 | -0.0131 | 0.537 (inactive) | -0.443 | 0.779 (inactive) | -1.38 (inactive) | -0.629 (inactive) | 0.878 (inactive) | 0.398 (inactive) | -0.86 (inactive) | -0.605 (inactive) | -0.549 | 0.125
2 | C=C(CCCC)C(=O)CC[C@H](OC(=O)c1ccccc1-c1ccccc1C(=O)O)c1ccccc1OCCO | 0.305 | 1.1 | -0.669 | -3.38 | -3.85 | -0.309 | 0.954 (inactive) | -0.873 | 0.311 | -0.22 (inactive) | -1.08 | -1.45 (inactive) | -0.976 (inactive) | -0.824 (inactive) | 0.91 (inactive) | -0.0444 (inactive) | 0.506 (inactive) | 0.237 (inactive) | -1.03 | 0.0416
3 | [N-]=[N+]=Nc1ccccc1C[C@@]1(C(=O)O)N=C(c2ccc(OCCCO)cc2)O[C@@H]1c1ccccc1N=[N+]=[N-] | -0.404 | -0.115 | -0.36 | -2.44 | -2.44 | -2.37 | -0.74 (inactive) | -0.56 | -0.739 | 0.13 (inactive) | 0.628 | -2.04 (inactive) | -0.988 (inactive) | -0.435 (inactive) | 0.879 (inactive) | -1.23 (inactive) | -0.258 (inactive) | -0.69 (inactive) | -0.955 | -0.0374
4 | COc1ccc(C(=O)Nc2cccc(CN3C(=O)[C@@]4(O[C@@H](CC(=O)N(CCO)Cc5ccccc5)[C@H]([Si](C)(C)c5ccc(OC)cc5)[C@H]4C)c4ccccc43)c2)cc1 | -0.269 | 1.36 | -1.39 | -0.696 | -4.07 | 0.672 | 2.67 (inactive) | -0.865 | -0.789 | -2.23 (inactive) | -0.0246 | 0.062 (inactive) | -2.3 (inactive) | -2.25 (inactive) | 0.711 (inactive) | 0.621 (inactive) | 0.289 (inactive) | 0.45 (inactive) | -2.67 | -0.0365
5 | CC(C)CNC(=O)[C@@H]1c2ccccc2C(=O)N(C2CCCCC2)[C@H]1c1ccc(CO)cc1 | 2.93 | 0.258 | 1.41 | 0.0402 | 0.424 | 4.35 | 1.16 (inactive) | 0.301 | -0.605 | 2.26 (inactive) | 1.12 | -0.664 (inactive) | 1.5 (inactive) | 0.246 (inactive) | 0.292 (inactive) | -1.22 (inactive) | 1.49 (inactive) | 1.59 (inactive) | 1.34 | -0.234
6 | CC(=O)NCCCC[C@@H]1NC(=O)[C@H]2C[C@@H](C(=O)NCCCCCNC(=O)CS)[C@@H](c3cccc(OCCO)c3)N2C1=O | -0.227 | -0.146 | 0.0877 | 0.0637 | -0.433 | 1.09 | -0.286 (inactive) | -0.428 | 0.0573 | -0.496 (inactive) | -0.223 | 0.332 (inactive) | -0.0374 (inactive) | 0.657 (inactive) | 0.559 (inactive) | -0.39 (inactive) | -0.0744 (inactive) | 0.382 (inactive) | -0.653 | 2.75
7 | CC(C)C(=C=CC[C@H](O)c1cccc(OCCO)c1)CCO | 0.211 | 0.786 | 0.401 | 0.214 | 0.292 | 0.434 | -0.599 (inactive) | 0.6 | -0.373 | 1.21 (inactive) | 0.934 | -1.47 (inactive) | 1.09 (inactive) | -0.131 (inactive) | -0.0464 (inactive) | -0.661 (inactive) | 0.353 (inactive) | 0.642 (inactive) | 0.929 | -0.031
8 | CN(C)CCCNC(=O)[C@@H]1c2ccccc2C(=O)N(C2CCCCC2)[C@H]1c1ccc(CO)cc1 | 0.634 | -0.318 | 0.821 | -0.592 | -0.514 | 2.43 | 0.626 (inactive) | 0.363 | -0.243 | 0.887 (inactive) | 0.848 | -0.737 (inactive) | 0.749 (inactive) | -0.151 (inactive) | 0.0714 (inactive) | 0.409 (inactive) | -0.101 (inactive) | 0.515 (inactive) | 0.988 | -0.157
9 | COc1cc(NN2C(C(O)c3ccc(I)cc3)C=CC3C(=O)N(c4ccccc4)C(=O)C32)cc(OC)c1OC (stereo not given) | -0.844 | -0.294 | -0.683 | -0.344 | -1.4 | -1.14 | -1.46 (inactive) | -0.786 | -1.4 | -0.749 (inactive) | -1.35 | 0.645 (inactive) | -0.694 (inactive) | -0.755 (inactive) | 0.835 (inactive) | 0.0247 (inactive) | 0.456 (inactive) | 0.176 (inactive) | -1.34 | 0.162

Source: PubChem BioAssay
